# PubChem BioAssay (Tox21)
# Inconclusive results are not listed. A call without a number means that no potency is given here. Activity calls are given as the source filed them. The call rests on the fitted dose curve; in most records, active means well fitted curve in the direction sought with a large enough effect in the repeat runs; inconclusive means weak or mixed curves; inactive means no such curve, though single readings can be large; an effect the other way counts as inactive or inconclusive.
# How the values were obtained:
# [1] = molecular target: Cytochrome P450 2C19 (Homo sapiens) (UniProt P33261); test: Cytochrome P450 Family 2 Subfamily C Member 19 (CYP2C19) small molecule antagonists: luciferase reporter qHTS assay (AID 1671197); details: P450-Glo CYP2C19 enzyme, luciferin luminescence, 1 h; series mostly up to 115 µM; further: nearly all actives have a fitted effect of over 65% in size
# Sequence of Cytochrome P450 2C19 (Homo sapiens) (P33261 whole entry, looked up): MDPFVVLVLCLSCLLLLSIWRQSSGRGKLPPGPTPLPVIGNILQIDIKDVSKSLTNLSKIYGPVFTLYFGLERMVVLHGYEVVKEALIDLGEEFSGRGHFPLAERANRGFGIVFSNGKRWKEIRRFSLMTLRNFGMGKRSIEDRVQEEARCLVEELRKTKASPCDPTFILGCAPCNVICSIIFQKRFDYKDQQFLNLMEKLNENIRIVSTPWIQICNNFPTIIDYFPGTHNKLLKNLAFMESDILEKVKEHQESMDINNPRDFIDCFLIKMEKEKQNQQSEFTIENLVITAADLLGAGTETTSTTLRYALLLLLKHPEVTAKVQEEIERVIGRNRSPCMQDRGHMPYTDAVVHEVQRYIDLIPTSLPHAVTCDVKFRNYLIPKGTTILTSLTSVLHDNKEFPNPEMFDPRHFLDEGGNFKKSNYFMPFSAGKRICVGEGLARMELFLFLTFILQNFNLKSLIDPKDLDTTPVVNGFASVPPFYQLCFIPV
# Outline: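 Luminescent readout of CYP2C19 activity: luciferin product detected 20 min after adding detection reagent. Before that, compound and enzyme-substrate mix preincubated 10 min at room temperature; NADPH-regenerating system started a 1 h, 37C reaction. Ketoconazole as positive control.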
# [2] = molecular target: Cytochrome P450 1A2 (Homo sapiens) (UniProt P05177); test: Cytochrome P450 Family 1 Subfamily A Member 2 (CYP1A2) small molecule antagonists: luciferase reporter qHTS assay (AID 1671199); details: P450-Glo CYP1A2 enzyme, luciferin luminescence, 1 h; series mostly up to 53 µM; further: nearly all actives have a fitted effect of over 50% in size
# Sequence of Cytochrome P450 1A2 (Homo sapiens) (P05177 whole entry, looked up): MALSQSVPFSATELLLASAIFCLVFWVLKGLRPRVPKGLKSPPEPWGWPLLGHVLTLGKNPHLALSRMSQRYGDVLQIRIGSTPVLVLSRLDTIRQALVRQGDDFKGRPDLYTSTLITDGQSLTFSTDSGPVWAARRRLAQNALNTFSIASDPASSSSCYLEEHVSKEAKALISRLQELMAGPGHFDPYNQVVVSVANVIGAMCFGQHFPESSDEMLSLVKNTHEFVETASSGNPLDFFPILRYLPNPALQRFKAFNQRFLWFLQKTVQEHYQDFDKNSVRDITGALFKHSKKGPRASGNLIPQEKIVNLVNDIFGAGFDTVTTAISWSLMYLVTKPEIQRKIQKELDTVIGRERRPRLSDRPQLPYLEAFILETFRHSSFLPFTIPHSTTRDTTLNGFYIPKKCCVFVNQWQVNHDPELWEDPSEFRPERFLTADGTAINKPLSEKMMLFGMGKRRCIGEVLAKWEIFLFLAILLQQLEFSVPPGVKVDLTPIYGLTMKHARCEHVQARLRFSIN
# Outline: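 Signal from luciferin formed by CYP1A2 from a proluciferin substrate is read as luminescence, expressed in relative luminescence units. Compounds sit with enzyme 10 min, NADPH-driven reaction runs 1 h, all at room temperature.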
# [3] = molecular target: Voltage-gated inwardly rectifying potassium channel KCNH2 (Homo sapiens) (UniProt Q12809); test: Human Ether-a-go-go-Related Gene (hERG) channel small molecule antagonists: fluorescence cell-based qHTS assay (AID 1671200); details: hERG-U2OS cells, FluxOR thallium flux fluorescence; series mostly up to 76.8 µM; further: nearly all actives have a fitted effect of over 50% in size
# Sequence of Voltage-gated inwardly rectifying potassium channel KCNH2 (Homo sapiens) (Q12809 whole entry, looked up): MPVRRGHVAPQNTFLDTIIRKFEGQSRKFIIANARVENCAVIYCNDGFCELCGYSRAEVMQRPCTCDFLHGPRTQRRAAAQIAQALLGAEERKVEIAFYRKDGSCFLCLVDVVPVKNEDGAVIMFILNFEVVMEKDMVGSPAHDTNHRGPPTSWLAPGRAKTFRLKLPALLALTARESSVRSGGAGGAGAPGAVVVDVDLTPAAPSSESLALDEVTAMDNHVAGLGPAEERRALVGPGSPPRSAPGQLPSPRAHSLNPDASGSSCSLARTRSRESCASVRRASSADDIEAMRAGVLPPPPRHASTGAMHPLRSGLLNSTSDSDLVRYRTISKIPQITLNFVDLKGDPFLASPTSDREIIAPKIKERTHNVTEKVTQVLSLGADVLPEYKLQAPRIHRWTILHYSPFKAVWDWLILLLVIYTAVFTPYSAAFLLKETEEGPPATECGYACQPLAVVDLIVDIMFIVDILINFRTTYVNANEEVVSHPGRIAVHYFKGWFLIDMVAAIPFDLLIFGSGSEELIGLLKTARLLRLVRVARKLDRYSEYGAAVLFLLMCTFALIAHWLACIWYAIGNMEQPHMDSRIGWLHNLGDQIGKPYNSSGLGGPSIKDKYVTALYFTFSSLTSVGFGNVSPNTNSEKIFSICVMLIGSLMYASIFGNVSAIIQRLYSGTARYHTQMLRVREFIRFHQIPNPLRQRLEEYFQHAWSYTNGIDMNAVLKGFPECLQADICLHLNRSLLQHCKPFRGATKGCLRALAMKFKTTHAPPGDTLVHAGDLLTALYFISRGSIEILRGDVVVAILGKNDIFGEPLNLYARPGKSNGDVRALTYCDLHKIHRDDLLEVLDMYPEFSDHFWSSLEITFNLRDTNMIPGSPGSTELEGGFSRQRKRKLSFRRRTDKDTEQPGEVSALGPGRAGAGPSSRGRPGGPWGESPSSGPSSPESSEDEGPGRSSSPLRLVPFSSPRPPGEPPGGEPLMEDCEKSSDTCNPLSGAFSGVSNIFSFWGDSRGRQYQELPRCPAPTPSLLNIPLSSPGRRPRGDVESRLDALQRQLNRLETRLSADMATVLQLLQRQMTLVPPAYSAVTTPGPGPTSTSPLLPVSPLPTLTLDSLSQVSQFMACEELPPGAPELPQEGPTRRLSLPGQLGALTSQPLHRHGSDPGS
# Outline: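 First, 1000 cells per well are seeded and cultured overnight at 37 C. Next, FluxOR II dye is loaded for 1 h at room temperature, protected from light. After 10 more minutes, stimulus is added and fluorescence is read.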
# [4] = molecular target: Cytochrome P450 3A4 (Homo sapiens) (UniProt P08684); test: Cytochrome P450 Family 3 Subfamily A Member 4 (CYP3A4) small molecule antagonists: luciferase reporter qHTS assay (AID 1671201); details: P450-Glo CYP3A4 enzyme, luciferin luminescence, 1 h; series mostly up to 115 µM; further: nearly all actives have a fitted effect of over 50% in size
# Sequence of Cytochrome P450 3A4 (Homo sapiens) (P08684 whole entry, looked up): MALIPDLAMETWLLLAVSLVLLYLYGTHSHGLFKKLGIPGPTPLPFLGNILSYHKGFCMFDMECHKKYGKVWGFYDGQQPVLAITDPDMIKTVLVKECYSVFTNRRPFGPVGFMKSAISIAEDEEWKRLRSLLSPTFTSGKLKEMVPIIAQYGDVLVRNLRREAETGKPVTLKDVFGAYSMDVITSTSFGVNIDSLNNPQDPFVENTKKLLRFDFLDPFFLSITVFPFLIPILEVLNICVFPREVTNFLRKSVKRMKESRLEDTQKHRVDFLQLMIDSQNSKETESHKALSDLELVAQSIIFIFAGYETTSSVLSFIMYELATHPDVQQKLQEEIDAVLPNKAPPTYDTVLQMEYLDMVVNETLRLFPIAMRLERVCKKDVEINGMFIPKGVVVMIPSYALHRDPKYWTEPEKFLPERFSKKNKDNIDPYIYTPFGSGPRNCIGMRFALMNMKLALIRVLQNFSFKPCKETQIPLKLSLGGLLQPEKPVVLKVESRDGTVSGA
# Outline: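 Enzyme and proluciferin substrate are mixed with test chemicals for 10 min, then NADPH regeneration system drives turnover for 1 h at room temperature. A detection reagent halts the reaction; luminescence after 20 min gives relative activity.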
# [5] = molecular target: Cytochrome P450 2C9 (Homo sapiens) (UniProt P11712); test: Cytochrome P450 Family 2 Subfamily C Member 9 (CYP2C9) small molecule antagonists: luciferase reporter qHTS assay (AID 1671198); details: P450-Glo CYP2C9 enzyme assay, luciferin luminescence; series mostly up to 115 µM; further: nearly all actives have a fitted effect of over 50% in size
# Sequence of Cytochrome P450 2C9 (Homo sapiens) (P11712 whole entry, looked up): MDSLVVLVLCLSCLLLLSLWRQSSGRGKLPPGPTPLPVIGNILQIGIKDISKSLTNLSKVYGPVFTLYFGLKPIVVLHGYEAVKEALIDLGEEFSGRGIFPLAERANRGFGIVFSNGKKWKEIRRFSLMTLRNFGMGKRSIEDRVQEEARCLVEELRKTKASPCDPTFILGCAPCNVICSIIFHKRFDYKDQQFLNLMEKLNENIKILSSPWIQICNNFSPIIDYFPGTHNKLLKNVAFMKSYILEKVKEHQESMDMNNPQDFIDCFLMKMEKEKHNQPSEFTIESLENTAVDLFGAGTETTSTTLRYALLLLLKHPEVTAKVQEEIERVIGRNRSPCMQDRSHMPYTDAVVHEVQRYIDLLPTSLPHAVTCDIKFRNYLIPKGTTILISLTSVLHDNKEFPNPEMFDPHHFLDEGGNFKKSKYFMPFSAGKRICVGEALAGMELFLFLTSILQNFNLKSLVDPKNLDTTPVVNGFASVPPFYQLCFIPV
# Outline: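 Enzyme-substrate mix preincubated with compound 10 min at room temperature; reaction started with NADPH regeneration solution, 1 h 37C. Luminescent luciferin product read after 20 min detection reagent.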
# Potency means the concentration at half of the fitted maximal effect.
SMILES,Potency [1],Potency [2],Potency [3],Potency [4],Potency [5]
CCCCCCCCC=O,inactive,inactive,inactive,inactive,
CC(=O)OC(C)(C)C,inactive,inactive,inactive,inactive,inactive
CCN(CC)C(=O)c1ccc(O)c(OC)c1,inactive,inactive,inactive,inactive,inactive
CC(C)COC(=O)c1ccccc1O,inactive,,inactive,inactive,inactive
Cc1onc(-c2ccccc2)c1-c1ccc(S(N)(=O)=O)cc1,7.76 µM (active),inactive,inactive,inactive,13.8 µM (active)
CN1[C@@H]2CC[C@H]1CC(NC(=O)n1c(=O)[nH]c3ccccc31)C2 (stereo partly drawn),inactive,inactive,,inactive,inactive
CCCc1ccc(N)cc1,35.6 µM (active),35.6 µM (active),inactive,,
CC(C)CCCCCCN,inactive,inactive,inactive,inactive,inactive
CCCCCCCCCCCCCCCCCC(=O)OCCCCCCCCCCCCCC(C)C,inactive,inactive,,inactive,inactive
CCOC(=O)Cn1c(=O)sc2cccc(Cl)c21,7.96 µM (active),5.03 µM (active),inactive,,10 µM (active)
CCCCCCOC(=O)CC(CC(=O)OCCCCCC)(OC(=O)CCC)C(=O)OCCCCCC,39.9 µM (active),inactive,inactive,,31.7 µM (active)
C=CC(=O)N1CCOCC1,35.6 µM (active),,,inactive,inactive
O=C(O)/C=C/c1ccc(/C=C/C(=O)O)cc1,8.74 µM (active),inactive,,inactive,inactive
OC[C@H]1O[C@@H]2O[C@H]3[C@H](O)[C@@H](O)[C@@H](O[C@H]4[C@H](O)[C@@H](O)[C@@H](O[C@H]5[C@H](O)[C@@H](O)[C@@H](O[C@H]6[C@H](O)[C@@H](O)[C@@H](O[C@H]7[C@H](O)[C@@H](O)[C@@H](O[C@H]8[C@H](O)[C@@H](O)[C@@H](O[C@H]9[C@H](O)[C@@H](O)[C@@H](O[C@H]1[C@H](O)[C@H]2O)O[C@@H]9CO)O[C@@H]8CO)O[C@@H]7CO)O[C@@H]6CO)O[C@@H]5CO)O[C@@H]4CO)O[C@@H]3CO,inactive,inactive,,inactive,inactive
NCCNC(=O)c1ccc(Cl)cn1,inactive,,inactive,inactive,inactive
CC(C)(O)Cc1ccccc1,inactive,inactive,inactive,inactive,inactive
Cc1ncc(CSSCc2cnc(C)c(O)c2CO)c(CO)c1O,15.5 µM (active),,inactive,,8.71 µM (active)
CCN1CCCC(OC(=O)C(c2ccccc2)c2ccccc2)C1 (stereo not drawn),,inactive,,,inactive
COc1ccc(COC=O)cc1,inactive,63.3 µM (active),inactive,inactive,

SMILES,Potency [1],Potency [2],Potency [3],Potency [4],Potency [5]
CSc1nc(NC2CC2)nc(NC(C)(C)C)n1,,2.52 µM (active),,39.9 µM (active),35.6 µM (active)
CO,,,inactive,,
COC(=O)CCCCCCCCC(=O)OC,,40.1 µM (active),inactive,inactive,
N[C@@H](CS)C(=O)O,,inactive,inactive,inactive,
N#CC1(O)CCCCC1,40.2 µM (active),,inactive,inactive,
CC/C=C\C#N,,inactive,,inactive,inactive
C[C@H](O)C(=O)Nc1c(I)c(C(=O)NC(CO)CO)c(I)c(C(=O)NC(CO)CO)c1I,,inactive,,inactive,inactive
C[N+](C)(C)CC[N+]1(C)Cc2c(Cl)c(Cl)c(Cl)c(Cl)c2C1,,inactive,inactive,inactive,inactive
CC(=O)CCc1ccc(O)cc1,,inactive,,inactive,inactive
CCCCCCCCCCCCI,,,,inactive,
NC(=O)c1ncn([C@@H]2O[C@H](CO)[C@@H](O)[C@H]2O)c1O,,inactive,,inactive,inactive
CCCCN(CCO)CCO,inactive,inactive,inactive,inactive,
O=C(O)C(O)[C@H](O)[C@@H](O)[C@H](O)[C@H](O)CO (stereo partly drawn),40.4 µM (active),40.4 µM (active),inactive,inactive,
CC(=O)O[C@H](CC(=O)[O-])C[N+](C)(C)C,,,inactive,,
CSc1ccc(C=O)cc1,,,inactive,inactive,inactive
Cc1c(F)cc2c(=O)c(C(=O)O)cn3c2c1CCC3C (stereo not drawn),,inactive,,inactive,inactive
NS(=O)(=O)c1cc2c(cc1C(F)(F)F)NC(Cc1ccccc1)NS2(=O)=O (stereo not drawn),,inactive,,,
COc1ccc(NC(C)=O)cc1,,36.5 µM (active),,inactive,inactive
CCCCCN(CCCCC)C(=O)C(CCC(=O)O)NC(=O)c1ccc(Cl)c(Cl)c1 (stereo not drawn),,inactive,9.52 µM (active),,2.19 µM (active)
